Screening data from PubChem BioAssay.
Hits are enriched below; roughly 3.1% of the tested compounds scored in any of these assays.
Statin myotox sup = suppressors of statin myotoxicity in C2C12 myotubes, primary screen, cell-based, single point, plate reader; C2C12 myotubes + simvastatin, ATP luminescence, 48 h; scaled: DMSO 0, geranylgeraniol control 100; 0.78% of 330,000 active; rescue of ATP level, % at 7.49 µM;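 active = mean ATP rescue above about 67%, or every replicate alone reaching that limit, limit read from the data, passing the limit was not always enough; inconclusive = no clear call, values can overlap the other calls; inactive = mean under the limit and some replicate under it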;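 also: myotubes were challenged with 10 µM simvastatin during compound exposure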
Wnt act = Wnt/beta-catenin pathway activators, primary screen, cell-based, plate reader, single point. activation, % at 9.35 µM. Wnt/beta-catenin reporter cell assay, activator. 1.2% of 300,000 active. AID 743398, 2014; in the data active = activation above about 30%, passing the limit was not always enough; inconclusive = no clear call, values can overlap the other calls;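 also: 0% = neutral control wells and 100% = positive control wells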
esBAF inh = Bmi1 luciferase reporter increase in mESCs, primary screen, esBAF inhibitor project, mouse ES cells, Bmi1 luciferase knock-in, single point; 24 h; 100% = twice the neutral-well signal; reporter increase, % at 12.5 µM; 2% of 350,000 active; AID 602393, 2012; in the data active = activation above about 40%; inconclusive = no clear call, values can overlap the other calls;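 also: 0% = median of the plate's neutral control wells and 100% = double that signal; a rise in the Bmi1 reporter signal indicates esBAF inhibition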
Rtt109 HAT inh = inhibitors of C. albicans Rtt109/Vps75 HAT, primary screen, biochemical, ThioGlo CoA-SH fluorescence, plate reader; purified Rtt109/Vps75, 4 h; inhibition, % at 34.9 µM; 0.16% of 330,000 active; AID 540336, 2011;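 active = inhibition of at least 50% in every replicate; inconclusive = best replicate reaches 50% inhibition but some replicates fall short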
Target sequence (Q5AAJ8 whole entry, looked up): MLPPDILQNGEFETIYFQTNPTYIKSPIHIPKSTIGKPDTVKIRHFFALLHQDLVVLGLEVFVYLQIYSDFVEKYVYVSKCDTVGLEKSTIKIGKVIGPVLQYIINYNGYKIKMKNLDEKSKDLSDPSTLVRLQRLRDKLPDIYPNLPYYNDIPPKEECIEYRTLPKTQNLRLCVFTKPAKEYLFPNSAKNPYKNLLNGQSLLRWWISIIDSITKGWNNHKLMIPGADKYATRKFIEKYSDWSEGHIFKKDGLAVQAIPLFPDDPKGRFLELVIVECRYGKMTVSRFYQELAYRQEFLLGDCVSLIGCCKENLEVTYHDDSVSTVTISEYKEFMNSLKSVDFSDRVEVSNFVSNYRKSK
MITF TRPM1 HTS = activators of MITF-driven TRPM1 promoter reporter, primary screen, cell-based, SK-MEL-5, luciferase, single point; SK-MEL-5 TRPM1-promoter luciferase, 24 h; % of positive control, neutral wells = 0; activation, % at 12.5 µM; 0.75% of 300,000 active; AID 588334, 2011;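 active = mean activation of at least 80% with every replicate also reaching 80%; inconclusive = mean reaches 80% but some replicate falls short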;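 also: 0% = neutral control wells and 100% = parthenolide positive control wells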
* hit, by the source's call; ? = inconclusive; nt = no result given.

SMILES	Statin myotox sup	Wnt act	esBAF inh	Rtt109 HAT inh	MITF TRPM1 HTS
COC(=O)c1cc(C)nc(Nc2nc(C(N)Cc3ccc(Cl)cc3)cs2)n1 (configuration not stated)	-8	641*	1	nt	nt
CCOC(=O)c1nn(-c2ccc(C)cc2)c2nc(Nc3ccccc3)cc(=O)n12	2	nt	-13	-4	-5
CCc1ccc(NC(=O)c2cc(-c3cccs3)on2)cc1	4	-2	39	-5	94*
Cc1ccc(S(=O)(=O)N[C@H]2CC[C@H](CCNC(=O)Cc3ccccn3)O[C@@H]2CO)cc1	-6	nt	-1	nt	nt
COc1ccc2c(=O)c(C(=O)NCCc3ccccc3)c[nH]c2c1	-7	24	55*	5	60
O=C(NCc1ccco1)c1cc(-c2ccc(F)cc2)on1	-9	nt	0	-3	72
CCn1c(O)c(C=NC2CCCC2)sc1=S	2	18	45*	-18	36
C[C@@H]1CCCCO[C@@H](CN(C)S(=O)(=O)c2ccc(Cl)cc2)[C@H](C)CN([C@@H](C)CO)C(=O)c2cc(NC(=O)Nc3ccccc3)ccc2O1	nt	nt	-1	nt	nt
O=C(COc1ccccc1F)Nc1ccc2c(c1)CCC2	3	43*	18	-2	nt
CC(C)OC(=O)c1ccc2ccc(-c3ccccc3)nc2c1	-19	24	55*	nt	nt
CC(=O)Nc1ccc(C=NNC(=O)C2CC2)cc1	5	-5	18	-9	8
O=C(NCc1ccco1)c1sc2cc(F)ccc2c1Cl	4	17	53*	10	72
CC1CCC(NC(=O)c2cc3ccccc3cc2O)CC1 (configuration not stated)	-2	46*	77*	-2	94*
CS(=O)(=O)N(CCc1ccccc1)CC(N)=O	102*	nt	-8	5	0
CCOc1ccccc1C(=O)N1CCN(c2cccc(Cl)c2)CC1	-136	nt	-3	9	-49
Cc1ccc(SCc2cc(=O)[nH]c(Nc3nc(C)c4cccc(C)c4n3)n2)cc1	18	nt	-1	-2	2
COC(=O)c1cc2c(ccn2-c2ccc(F)cc2)n1Cc1ccc(OC)cc1	nt	nt	nt	7	10
CC(C)c1ccc(NC(=O)c2ccccc2NC(=O)C2CC=CCC2C(=O)O)cc1 (configuration not stated)	-4	15	51*	2	47
O=C(Nc1ccc(F)c(Cl)c1)c1csc([C@@H]2C[C@H](O)[C@@H](CO)O2)n1	-3	-2	43*	nt	nt
Cc1ccc(CSCCNC(=O)c2ccc(N(C)S(=O)(=O)c3ccccc3)cc2)cc1	1	nt	-3	3	6
O=c1[nH]c2ccccc2c(O)c1O	10	-1	-4	176*	-14
C/C(=N/OCc1ccc(Br)cc1)c1ccccn1	-8	18	6	0	117*
CC1CCN(C(=O)N2c3ccccc3Sc3ccccc32)CC1	13	-1	8	-12	nt
Cc1ccc2c(COC(=O)c3ccccc3OC(F)F)cc(=O)oc2c1	3	-2	48*	-3	69
C[C@@H]1CN([C@H](C)CO)C(=O)c2cccc(NC(=O)c3cnccn3)c2O[C@H]1CN(C)CC1CCCCC1	48	nt	-5	nt	nt
SMILES	Statin myotox sup	Wnt act	esBAF inh	Rtt109 HAT inh	MITF TRPM1 HTS
COc1cccc(C(=O)COC(=O)c2cccs2)c1	10	39*	30	-9	43
CCOc1ncccc1C(=O)Nc1ccc2c(C)cc(=O)oc2c1	5	2	4	-6	16
COc1ccc(O)c(C(=O)CC(=O)c2ccc(F)cc2)c1	3	nt	nt	1	-19
O=C(Nc1nnc(Cc2ccccc2F)s1)c1ccccc1Cl	9	1	2	-6	nt
Brc1ccc(/C=N/Nc2ccccn2)cc1	-8	16	70*	-1	50
C[C@@H]1CN([C@@H](C)CO)C(=O)Cc2cc(NC(=O)CCCCCC(=O)Nc3ccccc3N)ccc2O[C@H]1CN(C)C	8	nt	-1	nt	nt
c1ccc(C2=Nc3ccccc3OC2)cc1	89*	7	1	-27	-1
Cc1noc(C)c1S(=O)(=O)Nc1ccc2c(c1)C(=O)N([C@@H](C)CO)C[C@@H](C)[C@@H](CN(C)C(=O)Nc1ccccc1)OCCCC[C@@H](C)O2	nt	nt	2	nt	nt
COc1cccc(-c2ccc3c(c2)[C@H]2[C@H](CCN2C(=O)c2ccc(F)cc2)[C@@H](CO)N3C)c1	39	nt	0	nt	nt
O=C(/C=C/c1ccco1)Nc1scc(-c2ccccc2)c1C(=O)O	nt	42*	nt	8	27
Clc1cc(Cl)cc(Nc2ncnc(-n3cccc3)n2)c1	nt	1	nt	7	nt
C[C@@H]1CN([C@H](C)CO)C(=O)c2cc(NC(=O)CCC(F)(F)F)ccc2O[C@@H](C)CCCCO[C@H]1CN(C)C(=O)C1CCCCC1	nt	nt	1	nt	nt
CCOC(=O)c1ccc2nc(C)c3c(c2c1)OC(C)C3 (configuration not stated)	-8	nt	-7	1	-2
COc1ccc(N(Cc2cc(=O)[nH]c3ccccc23)C(=O)c2ccco2)cc1	135*	0	0	-1	-19
O=C(Nc1ccccc1Cl)NC1(C(=O)NCc2ccncc2)CCCCC1	0	-3	-2	9	5
COc1ccccc1-c1ccc2c(c1)O[C@@H](CN(C)C(=O)c1cccnc1)[C@@H](C)CN([C@H](C)CO)S2(=O)=O	-5	nt	-4	nt	nt
CCCCCc1ccc2cc(C#N)ccc2n1	-14	1	48*	nt	nt
CC(C)c1ccc(Nc2ncccc2C(=O)O)cc1	1	17	60*	?	46
O=C(Nc1ccccn1)Nc1ccccc1Cl	4	11	53*	-1	nt
COc1ccc(NC(=O)N(C)C[C@@H]2Oc3c(NC(=O)c4cc(C)nn4C)cccc3C(=O)N([C@H](C)CO)C[C@@H]2C)cc1	16	nt	1	nt	nt
CCOc1ccc(N(CC(=O)Nc2ccc(C)c(C)c2)S(C)(=O)=O)cc1	5	13	84*	3	39
